Only some compounds are listed: those with a hit (about 11% of all), similar ones and a draw of the others.
L3MBTL1 block – inhibitors of human L3MBTL1. Q9Y468. AlphaScreen L3MBTL1–H3K9me1 peptide binding. Potency, µM (highest dose often 57.1 µM), most hits filed as inhibitors. hit rate 0.66% among 230,000; further: nearly all actives have a fitted effect of over 60% in size
Target sequence (Q9Y468 whole entry, looked up): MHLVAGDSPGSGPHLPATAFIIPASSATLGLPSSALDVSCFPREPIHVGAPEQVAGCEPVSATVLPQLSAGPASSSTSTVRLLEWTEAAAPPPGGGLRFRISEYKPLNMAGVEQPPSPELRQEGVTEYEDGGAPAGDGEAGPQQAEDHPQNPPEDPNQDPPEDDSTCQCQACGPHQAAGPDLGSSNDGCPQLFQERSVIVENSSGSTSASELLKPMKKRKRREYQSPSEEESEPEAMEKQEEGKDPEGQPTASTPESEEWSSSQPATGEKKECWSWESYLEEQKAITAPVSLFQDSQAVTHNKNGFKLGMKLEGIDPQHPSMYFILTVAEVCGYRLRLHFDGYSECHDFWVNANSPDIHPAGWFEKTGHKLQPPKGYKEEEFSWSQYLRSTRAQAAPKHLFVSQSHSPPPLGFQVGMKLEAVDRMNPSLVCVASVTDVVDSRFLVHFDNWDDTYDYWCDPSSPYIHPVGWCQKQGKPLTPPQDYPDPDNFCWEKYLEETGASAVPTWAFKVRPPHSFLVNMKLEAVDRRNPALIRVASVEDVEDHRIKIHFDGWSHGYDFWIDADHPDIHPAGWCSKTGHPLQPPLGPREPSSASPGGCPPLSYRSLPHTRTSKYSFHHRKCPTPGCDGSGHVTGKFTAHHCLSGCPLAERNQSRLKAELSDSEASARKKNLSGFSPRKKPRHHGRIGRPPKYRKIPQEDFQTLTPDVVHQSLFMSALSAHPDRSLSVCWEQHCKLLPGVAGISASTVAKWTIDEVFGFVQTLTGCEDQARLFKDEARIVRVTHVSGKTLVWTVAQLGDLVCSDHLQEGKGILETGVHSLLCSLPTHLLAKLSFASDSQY
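L3MBTL1 (50 nM) pre-complexed 30 min with biotinylated H3(1-15)K9me1 peptide (75 nM), then compounds added for 30 min at room temperature; AlphaScreen streptavidin donor/nickel chelate acceptor beads (10 ug/mL final) read after 30 min dark incubation.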
HP1b chromo inh – HP1-beta chromodomain-methylated histone interaction inhibition; AlphaScreen HP1-beta / biotin-H3K9me3 peptide binding; Potency, µM (titrated, usually from 114 µM), hits mostly inhibitors; hit rate 0.56% among 390,000; AID 540317; further: nearly all actives have a fitted effect of over 70% in size
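HP1-beta protein (50 nM final) preincubated 30 min at room temperature with biotinylated H3(1-18)K9me3 peptide (50 nM) in PBS pH 7.4, 0.01% Tween-20, then compound added for 30 min. AlphaScreen streptavidin donor/nickel chelate acceptor beads (10 ug/mL final), 30 min dark, luminescence read.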
BAZ2B block – inhibitors of human BAZ2B bromodomain. Potency, µM (series often up to 114 µM), usual class: inhibitors. AID 504333. AlphaScreen BAZ2B-H3K14Ac peptide displacement. hit rate 4.4% among 360,000; further: nearly all actives have a fitted effect of over 60% in size
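Protein-peptide AlphaScreen: BAZ2B 50 nM, b-H3K14Ac 50 nM, 1x PBS pH 7.4 + 0.01% Tween-20. Preincubation 30 min RT; cpd 30 min RT (top 110 uM); beads 20 min RT, light-protected.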
G9a inh – inhibitors of human histone lysine methyltransferase G9a | Q96KQ7 | G9a H3K9 monomethylation, AlphaScreen, 2 h | Potency, µM (top dose mostly 102 µM), hits mostly inhibitors | hit rate 8.8% among 350,000; further: nearly all actives have a fitted effect of over 75% in size
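Methyltransferase reactions run at room temperature for 2 h (20 nM enzyme, 500 nM biotin-H3K9 peptide, 20 uM SAM) after a 15 min compound preincubation; product detected by AlphaScreen beads and anti-H3K9me1 antibody.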
JMJD2A Tudor – JMJD2A Tudor domain (human) inhibition. AlphaScreen JMJD2A-Tudor / H3K4me3 peptide binding. Potency, µM (doses to about 114 µM), usual class: inhibitors. hit rate 4.4% among 390,000. O75164; further: nearly all actives have a fitted effect of over 50% in size
A number is an active result; n = inactive; u = inconclusive; x = no result given; [ ] = dose if it differs, or a comment. The call rests on the fitted dose curve; in most records, active means well fitted inhibition curve with a large enough effect; inconclusive means small, poorly fitted or top-dose-only effect; inactive means no such curve, though single readings can be large or run the other way.

SMILES	L3MBTL1 block	HP1b chromo inh	BAZ2B block	G9a inh	JMJD2A Tudor
O=[N+]([O-])c1cc(S(=O)(=O)C(F)(F)F)ccc1N1CCN(c2ccccc2)CC1	u	u	8.9µM	20µM	u
CCOc1cc(CNCCN2CCOCC2)ccc1OCc1ccccc1Cl	n	n	n	50.1µM	n
CCc1ccccc1NC(=O)CSc1ncc2c(n1)-c1ccccc1N(Cc1ccc(C)cc1)S2(=O)=O	x	n	n	n	n
C/C(=N/NS(=O)(=O)c1cc(C)ccc1C)c1ccc2c(c1)OCO2	x	n	n	n	n
CCS(=O)(=O)Nc1ccc(C2=NN(C(=O)c3ccco3)C(c3cccs3)C2)cc1 (stereo unspecified)	x	n	n	n	n
c1ccc(CCc2nn3c(C4COc5ccccc5O4)nnc3s2)cc1 (stereo unspecified)	n	u	n	3.5µM	u
Cc1ccc(OCCC(=O)Nc2ccc(F)c(Cl)c2)cc1	n	n	n	n	n
COc1ccc(N2CCN(C(=O)COC(=O)CSc3ccccc3)CC2)cc1	n	n	u	16µM	u
Cc1[nH]c2ccccc2c1/C=N/Nc1nc(Nc2ccc(F)cc2)nc(N2CCOCC2)n1	u	n	50µM	u	n[11.4 µM]
CCC1(c2ccccc2)NC(=O)N(CC(=O)Nc2cc(Cl)ccc2N2CCOCC2)C1=O (stereo unspecified)	n	n	n	35µM	n
C[C@@H](NC(=O)[C@@H]1Cc2ccccc2CN1C(=O)OC(C)(C)C)C(=O)NC1CCCCC1	x	n	n	79.4µM	n
CCCSCCCNC(=O)C1CCN(C(=O)c2cnn(-c3ccccc3)c2-n2cccc2)CC1	x	n	n	n	n
c1ccc(N2CCN(Cc3nnc(-c4ccc5c(c4)OCO5)o3)CC2)cc1	x	n	n	n	n
CC(CNC(=O)c1ccc2c(c1)nc1n2CCCCC1)c1ccccc1 (stereo unspecified)	x	n	n	n	n
Oc1ccc2c(ccc3[nH]cnc32)c1	n	n	n	50µM	n
S=c1[nH]nc(-c2ccccn2)n1/N=C/c1cccc(Cl)c1	x	n	28µM	1.6µM	20µM
COc1ccc(OC)c(NC(=O)C2Cc3ccccc3CN2S(=O)(=O)c2ccc(F)cc2)c1 (stereo unspecified)	x	n	n	n	n
CSc1nc2ccc(NC(=O)c3ccccn3)cc2s1	x	n	n	u	28.2µM
O=C(/C(=C(\[O-])c1ccccc1)[n+]1ccc2ccccc2c1)c1ccc(Cl)cc1	n	n	n	20µM	n
Cc1nn(C(C)C(=O)NCCCN2CCCCCC2)c(=O)c2c1sc1ccccc12 (stereo unspecified)	x	n	n	50µM	50µM
O=S(=O)(Nc1nc2c(s1)CCCC2)c1ccc2ccccc2c1	x	n	u	50µM	u
COc1ccc(Cl)c2sc(N(CCN(C)C)C(=O)C3=COCCO3)nc12	x	n	x	x	n
CCN1C(=O)/C(=C\N2CCN(C(=O)c3ccco3)CC2)SC1=S	n	n	n	n	n
COc1ccc(-c2nnc3sc(C(C)N4C(=O)c5ccccc5C4=O)nn23)cc1 (stereo unspecified)	n	n	n	u	17.8µM
Cc1cc(C(=O)CSc2nnc(N)s2)c(C)n1-c1c(C)n(C)n(-c2ccccc2)c1=O	x	n	n	50µM	n
SMILES	L3MBTL1 block	HP1b chromo inh	BAZ2B block	G9a inh	JMJD2A Tudor
Cc1ccc(-c2cc(C(=O)Nc3cc([N+](=O)[O-])ccc3C)no2)cc1F	x	n	n	n	n
Cc1c(Cl)cccc1NC(=O)Nc1ccc2snnc2c1	x	n	n	n	n
O=C(O)CSc1c2c(nc3cc(C(=O)N4CCOCC4)ccc13)CCCC2	n	n	70.8µM	n[0.501 µM]	39.8µM
N#CN=c1snc(-c2ccccc2Cl)n1-c1ccccc1Cl	x	n	x	x	n
COc1ccc(CCN2CCCn3c2nc2c3c(=O)[nH]c(=O)n2C)cc1OC	x	n	n	n	n
Cc1ccc(S(=O)(=O)c2nc(Nc3ccccc3)sc2Cl)cc1	n	n	n	u	u
CC1CCCN(C(=O)N2c3ccccc3Sc3ccccc32)C1 (stereo unspecified)	x	n	n	n	n
COc1ccc(OC)c(Cc2nnc(CCC(=O)NCc3ccsc3)o2)c1	n	n	n	n	n
CC1CCN(S(=O)(=O)c2ccc(NC(=O)CN3CCCCCC3)cc2)CC1	x	n	n	u	n
C/C(=N/O)c1ccccn1	n	n	10µM	n	u
COc1ccc(N2CCN(C(=O)CSc3nc4[nH]ncc4c(=O)n3-c3cccc4ccccc34)CC2)cc1	x	n	n	40µM	n
CSC1=NS(=O)(=O)c2c(C)nn(C)c2S1	n	13µM	50µM	1.1µM	4.5µM
NC(=O)CC1Nc2cccc3cccc(c23)NC1=O (stereo unspecified)	n	u	n	n	n
O=C1C(=O)N(CCN2CCOCC2)C(c2ccccc2F)/C1=C(\O)c1ccc(S(=O)(=O)N2CCOCC2)cc1 (stereo unspecified)	x	n	n	50.1µM	n
COc1ccc(NC(=O)Cn2cnc3c(nc4n3CCCCC4)c2=O)c(OC)c1	x	n	n	n	n
CCOC(=O)/C=C/C(=O)Nc1ccc(S(=O)(=O)N(C)c2ccccc2)cc1	x	n	n	45µM	n
O=C(O)COc1ccc(S(=O)(=O)N2CCCC2)cc1	n	n	n	u	n
CCN(CC)c1ccc(NC(=O)c2ccccc2OCC(=O)OC)cc1	n	u	32µM	x	20µM
CCOC(=O)N1CCN(C(=S)NC(=O)c2ccnn2C)CC1	n	n	n	20µM	u
O=C(CCCN1C(=O)/C(=C/c2ccccc2Cl)SC1=S)Nc1cccnc1	x	n	u	n	22µM
Cc1ccccc1CNC(=O)c1ccc2nc(SCc3ccc(F)cc3)n(C)c2c1	x	n	n	u	n
COc1ccc(N/N=C(\C#N)C(=O)NCCc2ccc(OC)c(OC)c2)cc1	n	n	u	22.4µM	u
Cc1ccc(CNC(=O)c2ccccc2NC(=O)C2=CSCCO2)cc1	x	n	n	n	n
CCCC(C)C(=O)Nc1nc(C)c(-c2csc(Nc3cc(OC)ccc3OC)n2)s1 (stereo unspecified)	n	n	u	14µM	u
COc1ccc(OC)c2sc(N(CCCN(C)C)C(=O)CCS(=O)(=O)c3ccccc3)nc12	n	n	n	20µM	n
SMILES	L3MBTL1 block	HP1b chromo inh	BAZ2B block	G9a inh	JMJD2A Tudor
CCc1ccc(NC(=O)CC2C(=O)N(c3cccc(C)c3)C(=O)N2Cc2cccc(OC)c2)cc1 (stereo unspecified)	x	n	n	n	n
CC(=O)Nc1ccc2nc(NC(=O)C(Cl)(Cl)Cl)sc2c1	n	n	n	50.1µM	n
COc1cccc(Cn2ncc3c4sc(SC)cc4n(C)c3c2=O)c1	x	x	x	x	n
O=C(CN1CCCC1)OCCCc1ccccc1	n	n	n	n	n
O=[N+]([O-])c1ccc(S(=O)(=O)NCC(c2cccnc2)N2CCc3ccccc3C2)cc1 (stereo unspecified)	n	n	u	50µM	n
CC(C)Nc1nc(NC(N)=S)nc(NC(C)(C)C)n1	n	n	n	8.9µM	n
O=C(Nc1ccc(OC(F)F)cc1)c1cc(S(=O)(=O)N2CCCCC2)ccc1N1CCOCC1	n	n	n	16µM	n

High-throughput results: PubChem, National Center for Advancing Translational Sciences (NCATS)
